Source: the supplement of paper PMC10849652
Targets with a hit are over-represented here; the source holds about 8,800 in all. About 0.5% of all pairs of compound and target were hits.

What was measured:
Experiment in all cases: log2 fold change, soluble protein after heating vs DMSO (PISA); higher = thermal stabilisation; K562 lysate, 10 uM; active = over 0.2 and 3.5 SD of the protein, either way, in both replicates (recomputed)
lapatinib = compound: CS(=O)(=O)CCNCc1ccc(-c2ccc3ncnc(Nc4ccc(OCc5cccc(F)c5)c(Cl)c4)c3c2)o1 [lapatinib]
Summary of the method: (§1)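 Dounce homogenisation of K562 pellets in PBS pH 7.4 with 1 mM MgCl2 produced a crude extract, used at 1 mg/mL protein. Exposure to 10 μM compound lasted 30 min, and aliquots were then heated for 3 min across 48°C-58°C, pooled and brought to 0.5% NP-40 at 4°C. The supernatant after 21,000xg for 90 min was quantified by TMTpro 16plex LC-MS/MS with channel sums equalised. Duplicate values are given as log-two fold change in thermal stability relative to solvent controls.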

pictilisib = compound: CS(=O)(=O)N1CCN(Cc2cc3nc(-c4cccc5[nH]ncc45)nc(N4CCOCC4)c3s2)CC1 [pictilisib]
Summary of the method: as §1

crizotinib = compound: C[C@@H](Oc1cc(-c2cnn(C3CCNCC3)c2)cnc1N)c1c(Cl)ccc(F)c1Cl [crizotinib]
Summary of the method: as §1

[1] = compound: C[C@H](C1=CC=C(C=C1)C(=O)NC2=C3C=CNC3=NC=C2)N
Summary of the method: as §1

gandotinib = compound: Cc1cc(Nc2cc(CN3CCOCC3)c3nc(C)c(Cc4ccc(Cl)cc4F)n3n2)n[nH]1 [gandotinib]
Summary of the method: as §1

tozasertib = compound: Cc1cc(Nc2cc(N3CCN(C)CC3)nc(Sc3ccc(NC(=O)C4CC4)cc3)n2)n[nH]1 [tozasertib]
Summary of the method: as §1

doramapimod = compound: Cc1ccc(-n2nc(C(C)(C)C)cc2NC(=O)Nc2ccc(OCCN3CCOCC3)c3ccccc23)cc1 [doramapimod]
Summary of the method: as §1

bafetinib = compound: Cc1ccc(NC(=O)c2ccc(CN3CC[C@H](N(C)C)C3)c(C(F)(F)F)c2)cc1Nc1nccc(-c2cncnc2)n1 [bafetinib]
Summary of the method: as §1

[2] = compound: Cc1cccc(CC(=O)N2CCc3c2ccc(-c2cn(C)c4ncnc(N)c24)c3F)n1
Summary of the method: as §1

duvelisib = compound: C[C@H](Nc1ncnc2nc[nH]c12)c1cc2cccc(Cl)c2c(=O)n1-c1ccccc1 [duvelisib]
Summary of the method: as §1

Measured: log2 fold change

GART (UniProt C9JZG2)
inactive: lapatinib -0.131 | pictilisib 0.019 | crizotinib -0.245 | [1] -0.371 | gandotinib 0.02 | tozasertib 0.037 | doramapimod 0.166 | bafetinib 0.026 | [2] 0.19

ERG28 (UniProt Q9UKR5)
Chain of UniProt Q9UKR5 (Q9UKR5 whole entry, looked up): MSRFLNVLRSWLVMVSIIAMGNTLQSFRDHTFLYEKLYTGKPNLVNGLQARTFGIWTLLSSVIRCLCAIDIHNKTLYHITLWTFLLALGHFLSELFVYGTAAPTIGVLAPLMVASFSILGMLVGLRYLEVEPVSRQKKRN
active: [1] 0.593
inactive: lapatinib 0.008 | pictilisib 0.049 | duvelisib 0.014 | gandotinib -0.349 | tozasertib -0.11 | bafetinib 0.041 | [2] -0.392

GAA (UniProt P10253)
inactive: lapatinib 0.083 | pictilisib 0.034 | crizotinib -0.098 | [1] -0.018 | gandotinib 0.04 | tozasertib -0.027 | doramapimod -0.099 | bafetinib 0.081 | [2] -0.04

DST isoform 3 (UniProt Q03001)
active: [1] 1.39
inactive: pictilisib 0.049 | gandotinib -0.243 | tozasertib -0.056 | bafetinib -0.118 | [2] -0.224

FNDC3A (UniProt Q9Y2H6)
inactive: crizotinib 0.036 | gandotinib 0.42 | doramapimod 0.143 | [2] 0.126
active: [1] -0.808

FOXL2 (UniProt P58012)
Chain of UniProt P58012 (P58012 whole entry, looked up): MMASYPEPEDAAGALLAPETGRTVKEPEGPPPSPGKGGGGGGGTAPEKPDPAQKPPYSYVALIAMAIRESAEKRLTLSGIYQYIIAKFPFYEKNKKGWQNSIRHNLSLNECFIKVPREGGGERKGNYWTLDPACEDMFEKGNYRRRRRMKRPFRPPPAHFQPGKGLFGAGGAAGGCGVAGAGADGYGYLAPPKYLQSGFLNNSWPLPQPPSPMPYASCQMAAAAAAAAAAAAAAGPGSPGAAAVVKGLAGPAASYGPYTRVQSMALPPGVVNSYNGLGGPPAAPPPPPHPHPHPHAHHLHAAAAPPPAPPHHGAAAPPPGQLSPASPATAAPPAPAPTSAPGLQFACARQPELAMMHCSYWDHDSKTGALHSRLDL
inactive: lapatinib -0.25 | pictilisib 0.091 | duvelisib 0.094 | tozasertib -0.092
active: bafetinib -0.703

FAM204A (UniProt Q9H8W3)
Chain of UniProt Q9H8W3 (Q9H8W3 whole entry, looked up): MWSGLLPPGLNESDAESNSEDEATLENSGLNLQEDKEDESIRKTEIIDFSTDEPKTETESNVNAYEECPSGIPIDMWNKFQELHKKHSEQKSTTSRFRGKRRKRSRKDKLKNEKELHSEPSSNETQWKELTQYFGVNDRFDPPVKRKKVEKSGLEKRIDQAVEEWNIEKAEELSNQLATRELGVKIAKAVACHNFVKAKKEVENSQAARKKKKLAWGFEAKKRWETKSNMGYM
inactive: crizotinib -0.053 | [1] 0.412 | gandotinib 0.045 | doramapimod 0.154 | [2] -0.077

GAPVD1 (UniProt Q14C86)
inactive: lapatinib 0.03 | pictilisib -0.138 | bafetinib 0.014

EIF2B4 (UniProt Q9UI10)
Chain of UniProt Q9UI10 (Q9UI10 whole entry, looked up): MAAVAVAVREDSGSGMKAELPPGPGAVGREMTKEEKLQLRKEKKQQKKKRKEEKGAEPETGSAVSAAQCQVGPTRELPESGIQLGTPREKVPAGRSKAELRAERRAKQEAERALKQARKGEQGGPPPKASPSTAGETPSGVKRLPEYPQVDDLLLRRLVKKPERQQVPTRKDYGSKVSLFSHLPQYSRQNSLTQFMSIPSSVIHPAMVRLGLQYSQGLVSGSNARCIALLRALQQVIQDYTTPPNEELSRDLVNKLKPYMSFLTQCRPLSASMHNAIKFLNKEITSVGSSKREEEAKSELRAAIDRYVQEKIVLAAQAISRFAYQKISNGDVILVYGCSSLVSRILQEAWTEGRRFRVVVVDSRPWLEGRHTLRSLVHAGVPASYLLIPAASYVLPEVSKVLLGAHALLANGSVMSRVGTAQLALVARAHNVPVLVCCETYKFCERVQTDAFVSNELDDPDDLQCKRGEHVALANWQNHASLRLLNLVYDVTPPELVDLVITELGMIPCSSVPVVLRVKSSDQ
active: tozasertib -0.314
inactive: lapatinib -0.003 | pictilisib 0.038 | crizotinib -0.057 | duvelisib -0.032 | doramapimod -0.019 | bafetinib -0.04

FAT2 (UniProt Q9NYQ8)
inactive: lapatinib -0.027 | pictilisib -0.015 | crizotinib -0.512 | [1] -0.366 | gandotinib 0.182 | tozasertib 0.055 | doramapimod -0.094 | bafetinib -0.244 | [2] 0.407

FOXJ2 (UniProt Q9P0K8)
inactive: pictilisib 0.043 | [1] -0.037 | duvelisib 0.039 | gandotinib 0.044 | tozasertib 0.127 | bafetinib -0.224 | [2] 0.056

DYRK1A isoform 2 (UniProt Q13627)
inactive: pictilisib -0.166 | crizotinib -0.071 | [1] -0.171 | gandotinib 0.014 | doramapimod 0.092 | bafetinib 0.145 | [2] 0.034

FAT1 (UniProt Q14517)
inactive: lapatinib -0.129 | crizotinib -0.109 | [1] 0.079 | gandotinib 0.027 | tozasertib -0.139 | doramapimod 0.475 | [2] 0.072

EIF2AK3 (UniProt Q9NZJ5)
active: [2] 1.48
inactive: lapatinib 0.3 | [1] -0.051 | duvelisib -0.122 | gandotinib -0.212

ELAVL4 (UniProt P26378)
Chain of UniProt P26378 (P26378 whole entry, looked up): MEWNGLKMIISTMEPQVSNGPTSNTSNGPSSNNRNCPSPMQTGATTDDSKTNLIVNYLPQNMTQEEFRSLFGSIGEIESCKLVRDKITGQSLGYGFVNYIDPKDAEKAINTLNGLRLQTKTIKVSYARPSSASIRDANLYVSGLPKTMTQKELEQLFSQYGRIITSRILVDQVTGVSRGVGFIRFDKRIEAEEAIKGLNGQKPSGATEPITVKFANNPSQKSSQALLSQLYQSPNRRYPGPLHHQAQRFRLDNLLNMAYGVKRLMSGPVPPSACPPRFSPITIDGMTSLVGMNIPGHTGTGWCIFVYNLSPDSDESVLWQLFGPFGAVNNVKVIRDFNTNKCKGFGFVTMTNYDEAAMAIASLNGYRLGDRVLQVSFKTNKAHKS
inactive: lapatinib -0.017 | crizotinib -0.065 | [1] -0.064 | duvelisib 0.03 | gandotinib -0.034 | tozasertib 0.05 | doramapimod 0.035 | [2] -0.061

GC isoform 3 (UniProt P02774)
Chain of UniProt P02774 (P02774 whole entry, looked up): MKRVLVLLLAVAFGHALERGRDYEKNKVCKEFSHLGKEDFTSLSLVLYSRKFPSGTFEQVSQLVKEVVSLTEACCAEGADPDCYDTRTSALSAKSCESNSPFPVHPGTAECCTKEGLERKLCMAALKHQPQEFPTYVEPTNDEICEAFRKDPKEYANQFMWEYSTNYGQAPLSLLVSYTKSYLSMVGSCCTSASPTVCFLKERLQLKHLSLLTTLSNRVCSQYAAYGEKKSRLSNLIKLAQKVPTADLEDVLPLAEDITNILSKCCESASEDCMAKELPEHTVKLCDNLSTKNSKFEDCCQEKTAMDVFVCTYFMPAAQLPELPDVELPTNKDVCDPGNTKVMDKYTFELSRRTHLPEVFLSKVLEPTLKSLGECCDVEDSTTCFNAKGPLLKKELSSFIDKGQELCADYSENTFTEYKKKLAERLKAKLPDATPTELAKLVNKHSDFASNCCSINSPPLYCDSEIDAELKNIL
inactive: crizotinib 0.029 | [1] 0.173 | duvelisib 0.133 | gandotinib -0.025 | tozasertib -0.004 | doramapimod -0.081 | [2] -0.075

EXO5 (UniProt Q9H790)
inactive: crizotinib -0.113 | doramapimod 0.061 | bafetinib -0.261
active: pictilisib -0.43

ESRRB isoform 1 (UniProt O95718)
inactive: pictilisib 0.05 | [1] 0.438 | gandotinib -0.437 | bafetinib 0.028 | [2] -0.308

FAM76B (UniProt Q5HYJ3)
Chain of UniProt Q5HYJ3 (Q5HYJ3 whole entry, looked up): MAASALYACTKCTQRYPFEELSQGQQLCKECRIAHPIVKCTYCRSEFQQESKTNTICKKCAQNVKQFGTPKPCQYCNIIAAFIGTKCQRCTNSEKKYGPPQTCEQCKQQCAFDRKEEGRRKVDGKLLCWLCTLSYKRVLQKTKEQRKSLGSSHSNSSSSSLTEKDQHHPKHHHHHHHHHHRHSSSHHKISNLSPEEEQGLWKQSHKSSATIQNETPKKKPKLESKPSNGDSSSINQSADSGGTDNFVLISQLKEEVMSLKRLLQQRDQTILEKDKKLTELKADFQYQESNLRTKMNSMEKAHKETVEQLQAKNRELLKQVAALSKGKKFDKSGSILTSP
inactive: lapatinib -0.049 | crizotinib 0.028 | [1] -0.19 | duvelisib -0.02 | gandotinib 0.023 | tozasertib -0.021 | doramapimod -0.016
active: [2] 0.269

FLT4 (UniProt P35916)
inactive: lapatinib -0.007 | pictilisib 0.057 | [1] -0.173 | duvelisib 0.026 | gandotinib 0.019 | tozasertib -0.056 | bafetinib -0.035 | [2] -0.041

DUSP22 isoform 2 (UniProt Q9NRW4)
Chain of UniProt Q9NRW4 (Q9NRW4 whole entry, looked up): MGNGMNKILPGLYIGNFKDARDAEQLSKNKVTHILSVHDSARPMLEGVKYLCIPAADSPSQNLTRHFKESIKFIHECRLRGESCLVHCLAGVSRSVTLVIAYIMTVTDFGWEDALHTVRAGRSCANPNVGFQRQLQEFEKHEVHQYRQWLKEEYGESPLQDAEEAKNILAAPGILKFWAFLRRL
inactive: lapatinib 0.031 | pictilisib -0.082 | [1] -0.058 | duvelisib 0.038 | gandotinib 0.03 | bafetinib 0.018 | [2] 0.037

FAM111A (UniProt Q96PZ2)
Chain of UniProt Q96PZ2 (Q96PZ2 whole entry, looked up): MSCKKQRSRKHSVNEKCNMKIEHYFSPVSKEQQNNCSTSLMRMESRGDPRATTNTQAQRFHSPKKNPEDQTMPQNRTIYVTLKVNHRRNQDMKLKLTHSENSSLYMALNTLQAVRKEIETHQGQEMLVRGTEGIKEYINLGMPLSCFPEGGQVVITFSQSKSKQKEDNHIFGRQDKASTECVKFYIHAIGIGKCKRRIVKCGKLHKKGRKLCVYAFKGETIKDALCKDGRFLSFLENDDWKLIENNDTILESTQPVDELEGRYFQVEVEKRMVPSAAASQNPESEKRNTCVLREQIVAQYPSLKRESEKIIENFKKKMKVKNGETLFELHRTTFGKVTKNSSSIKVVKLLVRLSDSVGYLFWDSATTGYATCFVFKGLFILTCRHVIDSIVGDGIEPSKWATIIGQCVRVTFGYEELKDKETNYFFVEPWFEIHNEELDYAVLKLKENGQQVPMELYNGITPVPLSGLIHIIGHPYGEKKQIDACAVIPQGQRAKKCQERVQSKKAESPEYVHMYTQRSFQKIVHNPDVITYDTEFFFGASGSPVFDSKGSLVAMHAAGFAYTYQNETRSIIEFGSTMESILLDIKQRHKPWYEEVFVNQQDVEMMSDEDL
inactive: lapatinib 0.223 | crizotinib -0.01 | duvelisib 0.03 | tozasertib -0.02 | doramapimod -0.163

EWSR1 (UniProt H7BY36)
inactive: pictilisib 0.071 | crizotinib -0.042 | [1] 0.07 | duvelisib -0.011 | gandotinib -0.167 | tozasertib 0.01 | doramapimod -0.066 | bafetinib 0.293 | [2] 0.019

EPB41 isoform 4 (UniProt P11171)
inactive: lapatinib 0.014 | crizotinib -0.038 | [1] 0.012 | gandotinib -0.004 | doramapimod 0.046 | [2] -0.024

EPB41, A0A2R8Y783
inactive: lapatinib -0.063 | pictilisib 0.04 | [1] 0.121 | duvelisib -0.089 | gandotinib -0.066 | tozasertib 0.061 | bafetinib 0.04 | [2] -0.006

EIF3I (UniProt Q5TFK1)
inactive: lapatinib -0.063 | [1] 0.137 | gandotinib 0.052 | [2] 0.112

FAM53B (UniProt Q14153)
inactive: pictilisib 0.02 | crizotinib -0.03 | [1] -0.032 | duvelisib 0.079 | gandotinib 0.037 | tozasertib 0.024 | doramapimod 0.169 | bafetinib -0.023 | [2] 0.083

EPN2 (UniProt I3L356)
inactive: lapatinib 0.014 | pictilisib -0.054 | [1] -0.361 | gandotinib 0.081 | bafetinib 0.031 | [2] 0.146

EVI5L isoform 2 (UniProt Q96CN4)
inactive: [1] 0.022 | gandotinib 0.062 | [2] 0.049

FTSJ1 isoform 2 (UniProt Q9UET6)
inactive: lapatinib 0.013 | [1] -0.129 | gandotinib 0.077 | tozasertib -0.175 | [2] 0.079

DTL (UniProt Q9NZJ0)
inactive: pictilisib -0.026 | crizotinib -0.035 | [1] 0.059 | duvelisib 0.174 | gandotinib -0.053 | doramapimod 0.064 | bafetinib -0.099 | [2] 0.006

EID1 (UniProt Q9Y6B2)
Chain of UniProt Q9Y6B2 (Q9Y6B2 whole entry, looked up): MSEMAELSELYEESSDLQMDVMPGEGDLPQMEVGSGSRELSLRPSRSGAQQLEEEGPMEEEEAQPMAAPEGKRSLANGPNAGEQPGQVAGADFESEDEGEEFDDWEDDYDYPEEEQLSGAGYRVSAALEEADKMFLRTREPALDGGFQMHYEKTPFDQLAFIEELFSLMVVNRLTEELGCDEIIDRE
inactive: [1] -0.02 | gandotinib 0.108 | tozasertib -0.043 | [2] 0.069
active: duvelisib 0.604

GCA (UniProt P28676)
Chain of UniProt P28676 (P28676 whole entry, looked up): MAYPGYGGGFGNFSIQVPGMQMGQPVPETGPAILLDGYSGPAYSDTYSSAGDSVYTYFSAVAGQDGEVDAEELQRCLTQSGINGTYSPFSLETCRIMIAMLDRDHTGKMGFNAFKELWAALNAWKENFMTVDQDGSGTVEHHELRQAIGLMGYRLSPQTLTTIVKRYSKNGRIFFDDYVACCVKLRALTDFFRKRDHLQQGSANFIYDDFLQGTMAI
inactive: lapatinib 0.016 | [1] -0.091 | gandotinib -0.073 | [2] 0.057

ETFRF1 (UniProt Q6IPR1)
Chain of UniProt Q6IPR1 (Q6IPR1 whole entry, looked up): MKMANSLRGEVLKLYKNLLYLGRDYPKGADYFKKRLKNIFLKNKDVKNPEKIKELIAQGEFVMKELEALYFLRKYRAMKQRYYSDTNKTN
inactive: lapatinib 0.021 | pictilisib -0.01 | crizotinib -0.004 | [1] 0.112 | duvelisib -0.004 | gandotinib -0.087 | doramapimod -0.057 | bafetinib -0.039 | [2] -0.039

FBXO45 (UniProt P0C2W1)
inactive: lapatinib -0.067 | pictilisib -0.034 | crizotinib -0.123 | [1] -0.081 | gandotinib -0.031 | tozasertib 0.115 | doramapimod 0.017 | bafetinib -0.272 | [2] 0.091

FMNL2 isoform 3 (UniProt Q96PY5)
Chain of UniProt Q96PY5 (Q96PY5 whole entry, looked up): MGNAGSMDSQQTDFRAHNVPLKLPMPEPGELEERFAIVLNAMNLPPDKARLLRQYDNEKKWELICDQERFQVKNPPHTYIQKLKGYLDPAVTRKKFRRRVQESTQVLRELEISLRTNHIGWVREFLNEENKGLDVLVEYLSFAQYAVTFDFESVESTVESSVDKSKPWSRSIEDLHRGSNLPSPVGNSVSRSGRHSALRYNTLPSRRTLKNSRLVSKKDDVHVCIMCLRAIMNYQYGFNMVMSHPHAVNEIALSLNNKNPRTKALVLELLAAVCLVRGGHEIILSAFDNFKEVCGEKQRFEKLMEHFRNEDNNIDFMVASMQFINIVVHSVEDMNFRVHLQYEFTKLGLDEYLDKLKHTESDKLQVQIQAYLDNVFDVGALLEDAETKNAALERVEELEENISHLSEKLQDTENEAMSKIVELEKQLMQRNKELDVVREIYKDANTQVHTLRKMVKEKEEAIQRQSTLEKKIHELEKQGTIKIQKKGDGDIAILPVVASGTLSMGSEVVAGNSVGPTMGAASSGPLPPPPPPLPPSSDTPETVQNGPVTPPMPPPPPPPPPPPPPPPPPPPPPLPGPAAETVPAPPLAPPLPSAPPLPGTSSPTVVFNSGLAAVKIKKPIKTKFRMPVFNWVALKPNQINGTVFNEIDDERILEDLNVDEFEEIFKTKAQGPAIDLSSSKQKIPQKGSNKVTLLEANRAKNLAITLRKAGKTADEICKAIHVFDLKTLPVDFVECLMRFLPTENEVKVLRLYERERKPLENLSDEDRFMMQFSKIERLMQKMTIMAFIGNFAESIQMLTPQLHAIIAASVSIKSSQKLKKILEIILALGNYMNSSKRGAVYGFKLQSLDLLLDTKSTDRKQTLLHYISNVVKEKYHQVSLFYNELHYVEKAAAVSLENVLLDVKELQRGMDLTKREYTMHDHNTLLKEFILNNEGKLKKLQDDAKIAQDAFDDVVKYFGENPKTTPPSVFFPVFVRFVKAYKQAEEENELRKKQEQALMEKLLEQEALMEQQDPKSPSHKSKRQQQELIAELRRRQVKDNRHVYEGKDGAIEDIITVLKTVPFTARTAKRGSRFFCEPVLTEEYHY
inactive: lapatinib -0.077 | crizotinib -0.17 | duvelisib -0.085 | doramapimod 0.091
